Experimental data taken from PubChem BioAssay (NCI).
This is part of a sample that, as a whole, favours compounds with a hit. Of some 83,000 tested, about 20% had one in any assay.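 Single-dose data. Exposure time 48 hours. Values below 10 considered active.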 A number with no mark means an inactive call. Active and inactive are the calls of the source.

Legend:
Experiment in all cases: NCI-60 one-dose screen, 48 h (100 = growth as untreated, 0 = no growth, -100 = all killed)
HCT-15 colon = details: 10 µM unless noted
HT29 colon = details: 10 µM unless noted
SNB-19 CNS = details: 10 µM unless noted
U251 CNS = details: 10 µM unless noted
PC-3 prostate = details: 10 µM unless noted
SK-MEL-5 melanoma = details: 10 µM unless noted
UACC-62 melanoma = details: 10 µM unless noted
LOX IMVI melanoma = details: 10 µM
SK-MEL-28 melanoma = details: 10 µM unless noted

Row | Structure (SMILES) | growth (HCT-15 colon) | growth (HT29 colon) | growth (SNB-19 CNS) | growth (U251 CNS) | growth (PC-3 prostate) | growth (SK-MEL-5 melanoma) | growth (UACC-62 melanoma) | growth (LOX IMVI melanoma) | growth (SK-MEL-28 melanoma)
1 | CN(C)CCCNC(=O)c1cc(NC(=O)c2cc(NC(=O)c3ccc(C#Cc4ccccc4)cc3)cn2C)cn1C | -20.6% (active) | -68.4% (active) | 24.7% | -91.6% (active) | -30.8% (active) | -93.7% (active) | -33.1% (active) | -100% (active) | 47.1%
2 | CCCCSc1nc(Nc2ccc(S(N)(=O)=O)cc2)c(C#N)c(-c2cc(OC)c(OC)c(OC)c2)n1 | 25.7% | 42% | 54.5% | 43.3% | 16.7% | 20.5% | 21.9% | 7.76% (active) | 35.1%
3 | CC(=O)/C=C/c1cccc2c1C(=O)NC(C)(c1cc3cc(Br)ccc3oc1=O)N2 (stereo unspecified) | 14.6% | 27.6% | 51.8% | 18.6% | 21.6% | 13.1% | 13% | 14.8% | 58.8%
4 | Cn1cc(-c2cc(N)n3nc(-c4c[nH]c5ccccc45)cc3n2)c2cc(Br)cnc21 | -58.5% (active) | -80.7% (active) | -39.6% (active) | -79.7% (active) | -43.3% (active) | -94.2% (active) | -95% (active) | -94.1% (active) | -96.2% (active)
5 | CCOC(=O)c1ccc(Nc2nc(NN)nc(-c3ccc(OC)cc3)c2C#N)cc1 | 106% | 115% | 92.2% | 106% | 85.2% | 90.1% | 93.4% | 114% | 113%
6 | CC12CC[C@@H]3[C@]4(C)COC(c5cn[nH]c5-c5ccc(Br)cc5)O[C@@H]4CC[C@@]3(C)[C@@H]1CC(C1=CCOC1=O)O2 (stereo partly specified) | 42.2% | 47.6% | 59.4% | 53% | 24.2% | 32.4% | 41.5% | 22.1% | 47.1%
7 | O=c1[nH]c2ccc(Cl)cc2cc1CSc1nccc(-c2ccc(Cl)cc2)n1 | 56.9% | 67.7% | 40.4% | 47.4% | 49.9% | 48.6% | 31.8% | 57.5% | 46.1%
8 | Cc1nc(Nc2ncc(C(=O)Nc3c(C)cccc3Cl)s2)cc(N2CCN(CCCNC(=O)COc3ccc(C4CCC(=O)NC4=O)cc3)CC2)n1 (stereo unspecified) | 68.3% | -13.6% (active) | 47.9% | 62.6% | 44.1% | 73.7% | 55.4% | -96.6% (active) | 89.4%
9 | CC(=O)c1cc(C(=O)c2ccccc2)n2c1ccc1ccccc12 | 104% | 109% | 98% | 106% | 81% | 104% | 86.9% | 96.7% | 122%
10 | Cc1ccccc1[C@H]1C(C(=O)c2ccc(Cl)cc2)C2(N[C@@H]1c1ccccc1)C(=O)Nc1ccc(Cl)cc12 (stereo partly specified) | -69.1% (active) | -88.5% (active) | 17.4% | -82.9% (active) | -26.9% (active) | 0.559% (active) | -55.5% (active) | -100% (active) | -23.4% (active)
11 | O=C(C1=CNC(=S)NC1c1ccc(O)cc1)c1cc2ccccc2oc1=O (stereo unspecified) | 104% | 106% | 97.7% | 102% | 86.7% | 101% | 95.8% | 91.5% | 118%
12 | Brc1ccc(N/N=C/c2c[nH]c3ccc(Br)cc23)nc1 | -61.8% (active) | -80.1% (active) | 4.49% (active) | -63.5% (active) | -29.6% (active) | -87% (active) | -57% (active) | -100% (active) | -50.7% (active)
13 | COc1c(F)ccc(C(=O)Nc2ccc3nc(NC(=O)C4CCCN(S(=O)(=O)c5ccc(Cl)cc5)C4)sc3c2)c1F (stereo unspecified) | 72.8% | 72.1% | 82.5% | 70.3% | 55.9% | 72.3% | 67.1% | – | 89.4%
14 | O=C(/C=C/Nc1ccc2oc(=O)ccc2c1)c1cc2cc(Br)ccc2oc1=O | 102% | 103% | 97.5% | 102% | 98% | 103% | 97.5% | 99.3% | 112%
15 | COc1c(F)ccc(C(=O)Nc2ccc3nc(NC(=O)C4CCCN(S(=O)(=O)c5cccc(Cl)c5)C4)sc3c2)c1F (stereo unspecified) | 68.9% | 82.2% | 80.4% | 71.5% | 57.7% | 79.6% | 78.6% | – | 92.1%
16 | COc1ccc(-c2ccnc(SCc3cc4ccccc4[nH]c3=O)n2)cc1 | 28.2% | 29.5% | – | 64.1% | 69.6% | 59.1% | 44.8% | 49.9% | 73%
17 | COc1ccc(-c2nc3cc(C)ccc3n2CC(=O)N=Nc2c(O)[nH]c3ccccc23)cc1 | -64.7% (active) | -28.2% (active) | 19.1% | 5.59% (active) | 8.89% (active) | -93% (active) | -37.2% (active) | -63.5% (active) | -57.5% (active)
18 | Cc1ccc([C@H]2C(C(=O)c3ccc(Cl)cc3)C3(N[C@@H]2c2ccccc2)C(=O)Nc2ccc(Br)cc23)cc1 (stereo partly specified) | 50.8% | 7.2% (active) | 66.5% | 47.9% | 16.7% | 88% | 45.9% | – | 77.9%
19 | Cn1cc(-c2cc3nc(-c4cn(C)c5ncc(Br)cc45)cc(N)n3n2)c2ccccc21 | -23.3% (active) | -86.1% (active) | -27% (active) | -68.8% (active) | -15.5% (active) | -94% (active) | -83.2% (active) | -100% (active) | -91.6% (active)
20 | Cc1ccc([C@H]2C(C(=O)c3ccc(Cl)cc3)C3(N[C@@H]2c2ccccc2)C(=O)Nc2ccc(Cl)cc23)cc1 (stereo partly specified) | 47.1% | 3.1% (active) | 66.2% | 47.9% | 14% | 77.9% | 33.8% | 39.8% | 69.4%
21 | C=C1CC[C@@H]2[C@]3(C)COC(c4cn[nH]c4-c4ccc(Br)cc4)O[C@@H]3CC[C@@]2(C)[C@@H]1C/C=C1/C(=O)OCC1O (stereo partly specified) | -62.6% (active) | 0.504% (active) | -36.5% (active) | -86.7% (active) | -44.1% (active) | -97% (active) | -79.1% (active) | – | -78% (active)
22 | COc1ccc2c(c1)c(/C=N/Nc1ccc3ccccc3n1)cn2C | -44.8% (active) | -66.7% (active) | – | 7.9% (active) | 7.27% (active) | 23% | 20.6% | -97.9% (active) | -1.59% (active)
23 | COc1ccccc1C(=O)NN1C(=O)/C(=C/C2=Cc3ccccc3OC2)SC1=S | 114% | 110% | 97.6% | 101% | 91.2% | 104% | 91.8% | 94% | 109%
24 | COc1ccc(/C=C/c2nc3ccccc3c(=O)n2CC(=O)Nc2ccc(OC)cc2)cc1 | 88.4% | 72.9% | 51.9% | 25.6% | 46.1% | 92.3% | 74.7% | – | 103%
25 | COc1c(F)ccc(C(=O)Nc2ccc3nc(NC(=O)C4CCCN(S(=O)(=O)c5ccc(C(F)(F)F)cc5)C4)sc3c2)c1F (stereo unspecified) | 85.7% | 79.1% | – | 76% | 57.7% | 84.9% | 65.8% | – | 92.3%
